# The list is not random: actives were taken first. Their share in the collection is about 4.4%.
# TRHR ag – qHTS for Small Molecule Agonists and Allosteric Enhancers of Human TRH Receptor: Primary Screen for Agonists; Thyrotropin-releasing hormone receptor (Homo sapiens), P34981; TRHR cells, calcium flux fluo-8, FDSS agonist mode; activation, % at 2 µM; 0.18% of 360,000 active; AID 493084, 2011; note: 0% is about no effect
# Target sequence (P34981 whole entry, looked up): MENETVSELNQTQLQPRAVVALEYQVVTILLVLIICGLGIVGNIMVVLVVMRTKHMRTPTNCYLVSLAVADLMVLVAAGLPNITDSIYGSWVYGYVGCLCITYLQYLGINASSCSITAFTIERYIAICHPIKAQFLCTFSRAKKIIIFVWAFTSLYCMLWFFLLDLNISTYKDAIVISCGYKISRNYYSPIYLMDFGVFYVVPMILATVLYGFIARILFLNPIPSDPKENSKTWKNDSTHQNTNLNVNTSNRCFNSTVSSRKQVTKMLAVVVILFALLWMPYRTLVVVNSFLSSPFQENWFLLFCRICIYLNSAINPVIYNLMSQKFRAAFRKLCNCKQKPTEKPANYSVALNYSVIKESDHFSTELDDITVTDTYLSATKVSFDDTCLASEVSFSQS
#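 Read-out: compound-evoked intracellular calcium rise in TRHR cells, fluo-8 dye, kinetic FDSS fluorescence at 1 s/cycle following a 10-cycle baseline. Cells cultured overnight before dye loading (30 min–1.5 h, RT).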
# D1 antag – Antagonist of Human D 1 Dopamine Receptor: qHTS; D(1A) dopamine receptor (Homo sapiens), P21728; HEK293 TREx D1 cells, calcium flux, dopamine EC80; stronger effect = lower value; activity change, negative = inhibition, % at 10 µM; 3.2% of 360,000 active; AID 504652, 2011; in the data active = activity change below about -30%; note: % is set by controls: 0 for no effect and ±100 for the full control effect
#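 Kinetic fluorescence of a calcium dye serves as the read-out. D1-expressing Hek293 Trex cells, induced overnight at 30 C, are exposed to compound for 180 s before an EC80 dopamine addition, then read 180 s further.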
# USP1-UAF1 inh – Inhibitors of USP1/UAF1: Primary Screen. Ubiquitin carboxyl-terminal hydrolase 1 (Homo sapiens), O94782. recombinant USP1/UAF1, Ub-Rhodamine cleavage fluorescence. Potency, µM (top dose mostly 57.1 µM), for inactives: top-dose activity change, negative = inhibition, actives largely listed as inhibitors. 0.23% of 390,000 active. AID 743255, 2014; active = well fitted inhibition curve with a large enough effect; inconclusive = small, poorly fitted or top-dose-only effect; inactive = no such curve, though single readings can be large or run the other way; note: potency is the fitted concentration of half-maximal effect; % is set by controls: 0 for no effect and ±100 for the full control effect; nearly all actives have a fitted effect of over 60% in size
#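 High-throughput fluorogenic screen: 1nM USP1/UAF1 complex, Ub-Rho substrate 150nM final, 50mM HEPES pH 7.8 with 0.5mM EDTA, 0.1 mg/ml BSA, 1mM TCEP and 0.01% Tween-20.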
# TRHR enhancer – qHTS for Small Molecule Agonists and Allosteric Enhancers of Human TRH Receptor: Primary Screen for Enhancers; TRHR cells, fluo-8 calcium fluorescence, EC20 TRH enhancement; enhancement, % at 2 µM; 0.66% of 360,000 active; AID 493056, 2011; in the data active = enhancement above about 30%; note: 0% is about no effect
#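 Enhancer read-out: after compound pinning and an initial kinetic agonist-mode read, an EC20 of TRH (10 nM final) was injected and fluo-8 calcium signal (Ex 480/Em 530) followed at 1 s/cycle for 100 cycles in TRHR-expressing cells.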
# D1 potentiator – Potentiators of Human D1 Dopamine Receptor: qHTS; potentiation, % at 10 µM; 0.036% of 360,000 active; D(1A) dopamine receptor (Homo sapiens), P21728; AID 504651, 2011; HEK293 TREx D1 cells, calcium flux, dopamine EC20 potentiation; in the data active = potentiation above about 30%; note: 0% is about no effect
# D1 agonist – Allosteric Agonists of the Human D1 Dopamine Receptor: qHTS. 1% of 360,000 active. D(1A) dopamine receptor (Homo sapiens), P21728. HEK293 T-REx D1 cells, calcium flux, agonist mode. AID 504660, 2011. activation, % at 2 µM; note: 0% is about no effect
#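 Tetracycline-induced HEK293 TREx D1 cells, force-coupled to calcium signalling, were dye-loaded with a no-wash calcium kit. Compound was pin-added after a 10 s baseline. Fluorescence was read kinetically at 1 cycle/s for 180 s, with calcium rises flagged as agonism.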
# * marks the source's active call; other numbers are inactive results; ? = inconclusive; . = not tested or not shown. Cut-off read from the data, not from the text of the source, unless noted: active = activation above about 30%; inactive = the rest.
SMILES,TRHR ag,D1 antag,USP1-UAF1 inh,TRHR enhancer,D1 potentiator,D1 agonist
COc1cc(NC(=O)CN2c3ccccc3S(=O)(=O)c3ccccc32)cc(OC)c1,1,25,-20%,5,-3,6
CCN(CC)CCCn1c(C)cc2c(c1=O)C(c1ccccc1)C(C#N)=C(N)O2 (configuration not stated),0,-23,-3%,3,-7,0
CCN(CC)c1ccc(/C=C2/C(=O)c3ccc(C(=O)O)cc3C2=O)cc1,188*,-6,13µM*,41*,0,261*
S=C1NCN(Cc2ccco2)CN1,0,1,-3%,41*,-2,2
CN(C)c1ccc(C(=O)N/N=C/c2ccccn2)cc1,0,-40*,-18%,-5,2,-1
O=S(=O)(c1ccccc1)n1nc(-c2ccco2)nc1NCc1ccccc1,0,-4,?,0,1,5
Cc1ccc(-n2ncc3c(NNC(=O)c4ccccc4C)ncnc32)cc1,0,-36*,-17%,2,0,-2
CN(C)c1ccc(NC(=O)C2(c3cccs3)CCOCC2)cc1,-1,.,?,3,3,2
O=C(OCCN1CCN(C2=NS(=O)(=O)c3ccccc32)CC1)c1ccccc1F,0,-32*,-18%,11,-1,2
CCOc1ccc(CC(=O)Nc2cccc(-c3ccc4nnc(C)n4n3)c2)cc1,-1,-32*,-9%,17,3,3
Cc1ccc(C)c(OCCCNC2CCCC2)c1C,-1,-35*,-5%,-1,-4,42*
COc1ccc(NC(=O)CSc2nnc(Cc3cccn3C)n2-c2ccc(C)cc2)cc1OC,-1,-39*,-14%,2,-3,0
Cc1cc(C)nc(/N=C(\N)Nc2ccc(OCCC(C)C)cc2)n1,27,-45*,-43%,-20,-6,86*
O=C(CSc1ccsc1[N+](=O)[O-])N1CCN(c2ccccc2)CC1,-1,-31*,-8%,0,-10,0
O=C1Cc2cc(S(=O)(=O)N3CCN(c4ccccc4)CC3)ccc2N1,1,-7,-4%,-2,-5,1
O=S(=O)(c1ccc2ccccc2c1)N1CCCCC1,-1,-14,-12%,-4,-1,4
COCCCNC(=O)c1ccc(Cn2c(=O)c3ccccc3n(Cc3c(C)cc(C)cc3C)c2=O)cc1,0,11,-6%,18,2,3
COc1ccc2c(c1)sc1ncc(C(=O)NCc3ccc(Cl)cc3)c(=O)n12,0,-7,7%,19,-1,2
Cc1ccc(OCc2cc(C(=O)NCC(C)c3ccccc3)no2)cc1C (configuration not stated),2,-31*,-6%,13,-9,9
CC(C)c1ccc(NC(=O)C(Cc2ccccc2)NS(=O)(=O)c2ccc3c(c2)CCC(=O)N3)cc1 (configuration not stated),0,-3,-22%,-11,-2,2
OC(CCCN1CCC(O)(c2ccc(Cl)cc2)CC1)c1ccc(F)cc1 (configuration not stated),2,-37*,-17%,2,-3,32*
OCCN1CCN(CC(O)COc2ccc(Cl)cc2)CC1 (configuration not stated),0,9,2%,7,-7,3
CN(C)c1nc(SCC#N)nc(N(C)C)n1,0,-74*,-8%,-4,-8,0
CN(C)c1ccc(-c2cc[nH]c(=O)c2N)cc1,1,12,.,4,5,0
COc1ccccc1N1CCN(CCCNC(=O)c2nnc(Cc3ccc(F)cc3Cl)o2)CC1,0,-39*,8%,-3,-5,5
SMILES,TRHR ag,D1 antag,USP1-UAF1 inh,TRHR enhancer,D1 potentiator,D1 agonist
Cc1ccc(C2=NS(=O)(=O)N(C)C(C(=O)NCc3ccccc3)=C2)cc1,-1,-47*,-16%,-8,-9,5
COc1ccc(N(CC(=O)NC2CCCCC2)C(=O)CCC(=O)Nc2nc(C)cs2)cc1,1,21,6%,-1,5,6
CC(CCC(=O)NN)C1CCC2C3CCC4CC(O)CCC4(C)C3CCC12C (configuration not stated),.,.,-3%,.,.,.
COC(=O)c1ccc(COc2ccccc2/C=N/NS(=O)(=O)c2ccccc2)cc1,-1,-51*,-9%,-2,-8,2
Fc1ccccc1-c1nc(NC2CCCC2)c2ccccc2n1,-1,5,-19%,8,-14,26
CC(NC(=O)Nc1ccccc1)C(c1cccs1)N1CCN(C)CC1 (configuration not stated),1,-8,-22%,1,-2,2
CN(C)c1ccc(/C=c2\sc3n(c2=O)CCCN=3)cc1,13,3,-3%,2,-4,46*
Fc1ccc(CNC(=S)Nc2ccc(OC(F)F)cc2)cc1,2,-42*,-20%,-5,-7,26
CCOC(=O)c1sc(NC(=O)C2c3ccccc3Oc3ccccc32)c(C(=O)OCC)c1C,-1,1,0%,32*,4,1
CCCCN(CC)C(=O)Cn1cc2c(n1)-c1c(oc(C(=O)N3CCCC3)c1C)CC2,0,1,?,-5,-4,-1
Cc1ccc(O)c(C(=O)c2cc(C#N)c(=O)n(Cc3ccccc3)c2)c1,3,0,-6%,-4,-2,6
Clc1ccc(CSc2nnc(-c3ccncc3)s2)cc1,-2,-23,?,-5,3,2
O=C(NCc1ccccn1)C1CCCN(S(=O)(=O)c2cc(Cl)ccc2Cl)C1 (configuration not stated),.,.,-12%,.,.,.
CCOc1ccccc1CNC(=O)c1cnn(-c2ccc(C)cc2)c1-n1cccc1,-1,0,10%,4,-2,21
COc1ccc(OCCSc2nnc(CCNC(=O)c3ccc(Cl)c(Cl)c3)n2C)cc1,1,-36*,-15%,-6,-5,1
O=C(COc1cc2oc(=O)c3c(c2cc1Cl)CCC3)NCc1ccncc1,0,-5,-20%,36*,8,1
CCCCN1C(=O)/C(=C2/Sc3ccccc3N2C)S/C1=N\c1ncn[nH]1,2,-54*,?,-6,-4,3

# Bioassay records deposited in PubChem by National Center for Advancing Translational Sciences (NCATS).
